The campaign covered roughly 5,500 compounds. About 2,000 (36%) were called active. Another 18% or so got no clear call; they are omitted. Cut-off read from the data, not from the text of the source: active = normalized growth mostly below about 0.91 (no sharp cut-off); inconclusive = no clear call, values can overlap the other calls; inactive = mostly above about 0.92. Some of the results follow.
Assay: chemical genetic growth profiling, strain panel (AID 1159580);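 note: tested at 20 µM; growth read once vehicle control cultures reached saturation at 30 °C; 1 = growth at the plate median or of vehicle wells; lower values mean less growth of the strain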
Conditions: growth OD
[1] = S. cerevisiae deletion strains, locus YAL013W, strain DEP1, hits give low values
[2] = S. cerevisiae deletion strains, locus YBR229C, strain ROT2, hits give low values
[3] = S. cerevisiae deletion strains, locus YCL061C, strain MRC1, hits give low values
[4] = S. cerevisiae deletion strains, locus YDL101C, strain DUN1, hits give low values
[5] = S. cerevisiae deletion strains, locus YDL134C, strain PPH21, hits give low values
[6] = S. cerevisiae deletion strains, locus YDR150W, strain NUM1, hits give low values
[7] = S. cerevisiae deletion strains, locus YEL061C, strain CIN8, hits give low values
[8] = S. cerevisiae deletion strains, locus YGR078C, strain PAC10, hits give low values
[9] = S. cerevisiae deletion strains, locus YHR030C, strain SLT2, hits give low values
[10] = S. cerevisiae deletion strains, locus YHR087W, strain rtc3, hits give low values
[11] = S. cerevisiae deletion strains, locus YJR043C, strain POL32, hits give low values
[12] = S. cerevisiae deletion strains, locus YJR075W, strain HOC1, hits give low values
[13] = S. cerevisiae deletion strains, locus YKL190W, strain CNB1, hits give low values
[14] = S. cerevisiae deletion strains, locus YLR039C, strain RIC1, hits give low values
[15] = S. cerevisiae deletion strains, locus YLR058C, strain SHM2 (second series), hits give low values
[16] = S. cerevisiae deletion strains, locus YLR085C, strain ARP6, hits give low values
[17] = S. cerevisiae deletion strains, locus YLR262C, strain YPT6, hits give low values
[18] = S. cerevisiae deletion strains, locus YML094W, strain GIM5, hits give low values
[19] = S. cerevisiae deletion strains, locus YMR219W, strain ESC1, hits give low values
[20] = S. cerevisiae deletion strains, locus YMR263W, strain SAP30, hits give low values
[21] = S. cerevisiae deletion strains, locus YMR307W, strain GAS1, hits give low values
[22] = S. cerevisiae deletion strains, locus YNL153C, strain GIM3, hits give low values
[23] = S. cerevisiae deletion strains, locus YNL298W, strain CLA4 (second series), hits give low values
[24] = S. cerevisiae deletion strains, locus YNL322C, strain KRE1, hits give low values
[25] = S. cerevisiae deletion strains, locus YNR030W, strain Alg12, hits give low values
[26] = S. cerevisiae deletion strains, locus YOL006C, strain TOP1, hits give low values
[27] = S. cerevisiae deletion strains, locus YPL055C, strain LGE1, hits give low values
[28] = S. cerevisiae deletion strains, locus YPL241C, strain CIN2, hits give low values
[29] = S. cerevisiae deletion strains, locus YPR135W, strain CTF4, hits give low values
[30] = S. cerevisiae strains, strain wild type, hits give low values
[31] = S. cerevisiae deletion strains, locus YNL128W, strain TEP1, hits give low values

Measured: normalized growth

Cn1c(SCc2ccccc2)nnc1-c1ccc2ncccc2c1
active: [21] 1.41 [resistant]
inactive: [1] 1 | [2] 0.997 | [3] 1.01 | [4] 0.986 | [5] 1.01 | [6] 0.902 | [7] 0.987 | [8] 1 | [9] 1.18 | [10] 0.999 | [11] 0.997 | [12] 0.991 | [13] 0.994 | [14] 1.1 | [15] 0.997 | [16] 1.05 | [17] 1.1 | [18] 1.01 | [19] 0.999 | [20] 0.989 | [22] 0.997 | [23] 1.07 | [24] 0.992 | [25] 1.02 | [26] 1.01 | [27] 0.99 | [28] 1.02 | [29] 1.08

Cn1c(SCC(=O)N2CCOCC2)nnc1-c1ccc2ncccc2c1
inactive: [1] 0.996 | [2] 1.01 | [3] 1.02 | [4] 1.03 | [5] 0.963 | [6] 0.929 | [7] 1.03 | [8] 1.02 | [9] 1.08 | [10] 1.01 | [11] 1.01 | [12] 1.03 | [14] 0.971 | [15] 0.995 | [16] 1.1 | [17] 0.942 | [18] 1.06 | [19] 1 | [20] 1 | [22] 1 | [23] 1.03 | [24] 0.992 | [25] 1.03 | [26] 1.03 | [27] 1.04 | [28] 1.05 | [29] 1.03 | [30] 0.984

CCOC(=O)c1cnc2n(c1=O)CCS2
active: [18] 1.13 [resistant]
inactive: [1] 1.02 | [2] 0.997 | [4] 1.05 | [6] 0.965 | [7] 1.04 | [8] 1.04 | [9] 1.1 | [10] 1.02 | [11] 0.999 | [12] 1.01 | [13] 0.996 | [14] 0.99 | [15] 0.995 | [16] 1.06 | [17] 0.996 | [19] 0.999 | [20] 1 | [31] 0.997 | [22] 1.02 | [23] 1.03 | [24] 1.01 | [25] 1.08 | [26] 1.07 | [27] 0.987 | [28] 1.01 | [29] 1.12 | [30] 0.975

CCOC(=O)C1=C(O)C(=O)N(Cc2ccccc2)C1
inactive: [1] 1.02 | S. cerevisiae deletion strains, locus YBR021W, strain FUR4, hits give low values 1.02 | [2] 1 | S. cerevisiae deletion strains, locus YCL029C, strain bik1, hits give low values 1.01 | S. cerevisiae deletion strains, locus YDL035C, strain GPR1, hits give low values 1.01 | S. cerevisiae deletion strains, locus YDL074C, strain BRE1, hits give low values 1 | [4] 1.01 | [5] 1 | S. cerevisiae deletion strains, locus YDL185W, strain tfp1, hits give low values 1.02 | S. cerevisiae deletion strains, locus YDL192W, strain arf1, hits give low values 1.01 | S. cerevisiae deletion strains, locus YDR101C, strain arx1, hits give low values 1 | [6] 1.01 | S. cerevisiae deletion strains, locus YDR162C, strain NBP2, hits give low values 0.995 | S. cerevisiae deletion strains, locus YDR318W, strain mcm21, hits give low values 1.02 | S. cerevisiae deletion strains, locus YDR388W, hits give low values 1 | S. cerevisiae deletion strains, locus YDR502C, strain sam2, hits give low values 0.994 | [7] 1.01 | S. cerevisiae deletion strains, locus YER110C, hits give low values 1.02 | S. cerevisiae deletion strains, locus YER155C, strain BEM2, hits give low values 1 | S. cerevisiae deletion strains, locus YER167W, strain BCK2, hits give low values 1.03 | S. cerevisiae deletion strains, locus YGL078C, strain dbp3, hits give low values 1 | S. cerevisiae deletion strains, locus YGL086W, strain mad1, hits give low values 1.02 | S. cerevisiae deletion strains, locus YGL248W, strain PDE1, hits give low values 1.01 | [8] 1.01 | S. cerevisiae deletion strains, locus YGR135W, strain pre9, hits give low values 0.987 | S. cerevisiae deletion strains, locus YGR229C, strain SMI1, hits give low values 1 | S. cerevisiae deletion strains, locus YGR252W, strain gcn5, hits give low values 1.02 | [9] 1.01 | S. cerevisiae deletion strains, locus YHR079C, strain IRE1 (second series), hits give low values 1.02 | S. cerevisiae deletion strains, locus YHR094C, strain hxt1, hits give low values 1.01 | S. cerevisiae deletion strains, locus YHR129C, strain ARP1, hits give low values 1.02 | S. cerevisiae deletion strains, locus YHR200W, strain rpn10, hits give low values 1.01 | S. cerevisiae deletion strains, locus YIL066C, strain RNR3, hits give low values 1 | S. cerevisiae deletion strains, locus YIL073C, strain SPO22, hits give low values 1.1 | S. cerevisiae deletion strains, locus YIL125W, strain kgd1, hits give low values 1 | S. cerevisiae deletion strains, locus YIR030C, strain dcg1, hits give low values 1.01 | S. cerevisiae deletion strains, locus YJL095W, strain BCK1, hits give low values 1.01 | S. cerevisiae deletion strains, locus YJL134W, strain LCB3, hits give low values 1.01 | S. cerevisiae deletion strains, locus YJL168C, strain set2, hits give low values 1.01 | S. cerevisiae deletion strains, locus YJL187C, strain SWE1 (second series), hits give low values 1.01 | [11] 1.04 | [12] 0.997 | S. cerevisiae deletion strains, locus YKL009W, strain mrt4, hits give low values 1.03 | S. cerevisiae deletion strains, locus YKL068W, hits give low values 1 | S. cerevisiae deletion strains, locus YKL085W, strain MDH1 (second series), hits give low values 1.02 | S. cerevisiae deletion strains, locus YKL085W, strain MDH1, hits give low values 1.02 | [13] 1.01 | S. cerevisiae deletion strains, locus YKR001C, strain vps1, hits give low values 1.01 | [14] 1.05 | S. cerevisiae deletion strains, locus YLR058C, strain SHM2, hits give low values 1.02 | S. cerevisiae deletion strains, locus YLR102C, strain apc9, hits give low values 1.01 | [17] 0.993 | S. cerevisiae deletion strains, locus YLR268W, strain sec22, hits give low values 0.982 | S. cerevisiae deletion strains, locus YLR330W, strain CHS5, hits give low values 1.01 | S. cerevisiae deletion strains, locus YLR342W, strain FKS1 (second series), hits give low values 1.09 | S. cerevisiae deletion strains, locus YLR371W, strain rom2, hits give low values 1.01 | S. cerevisiae deletion strains, locus YLR418C, strain cdc73, hits give low values 0.977 | S. cerevisiae deletion strains, locus YML016C, strain PPZ1, hits give low values 1 | S. cerevisiae deletion strains, locus YML032C, strain rad52, hits give low values 1.03 | S. cerevisiae deletion strains, locus YML124C, strain tub3, hits give low values 1.01 | S. cerevisiae deletion strains, locus YMR078C, strain ctf18, hits give low values 1.02 | S. cerevisiae deletion strains, locus YMR223W, strain ubp8, hits give low values 1.03 | [20] 0.999 | [21] 1.03 | S. cerevisiae deletion strains, locus YNL067W, strain RPL9B, hits give low values 0.99 | [31] 0.985 | [22] 0.994 | S. cerevisiae deletion strains, locus YNL233W, strain BNI4, hits give low values 1.01 | S. cerevisiae deletion strains, locus YNL250W, strain rad50, hits give low values 1 | S. cerevisiae deletion strains, locus YNL271C, strain bni1, hits give low values 1.01 | S. cerevisiae deletion strains, locus YNL298W, strain CLA4, hits give low values 1 | S. cerevisiae deletion strains, locus YNL307C, strain MCK1, hits give low values 1.02 | [24] 0.996 | S. cerevisiae deletion strains, locus YNR052C, strain pop2, hits give low values 1.02 | [26] 1.01 | S. cerevisiae deletion strains, locus YOL012C, strain htz1 0.868 | S. cerevisiae deletion strains, locus YOL147C, strain pex11, hits give low values 1.01 | S. cerevisiae deletion strains, locus YOR061W, strain CKA2, hits give low values 1.01 | S. cerevisiae deletion strains, locus YOR069W, strain VPS5, hits give low values 1.01 | S. cerevisiae deletion strains, locus YOR136W, strain idh2, hits give low values 1.02 | S. cerevisiae deletion strains, locus YOR144C, strain elg1, hits give low values 1 | S. cerevisiae deletion strains, locus YOR184W, strain ser1, hits give low values 1.04 | S. cerevisiae deletion strains, locus YOR316C, strain cot1, hits give low values 1.01 | [27] 0.969 | [28] 1 | S. cerevisiae deletion strains, locus YPR119W, strain clb2, hits give low values 1 | S. cerevisiae deletion strains, locus YPR141C, strain kar3, hits give low values 1 | S. cerevisiae deletion strains, locus YPR163C, strain tif3, hits give low values 1.01 | S. cerevisiae deletion strains, locus YPR167C, strain met16, hits give low values 1.01 | S. cerevisiae deletion strains, strain wtn01, hits give low values 1 | [30] 1.01

Reference: PubChem BioAssay AID1159580 (chemical genetic matrix, 2015)
